CSC inhib: blocks cancer stem cells; AID 2717; 300,000 tested, 1.1% active; inhibition, % at 7.5 µM; cancer stem cell-like cells viability, luminescence; in the data active = inhibition above about 75%; inconclusive = no clear call, values can overlap the other calls; tested in HMLE shEcad cells
Calb FLC: affects C. albicans growth with fluconazole; C. albicans CaCi-2 (fluconazole-resistant clinical isolate) + fluconazole, Alamar Blue growth, 48 h; growth inhibition, % (no concentration beside the values); 300,000 tested, 0.57% active; AID 1979;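 active = growth inhibition above about 58% in most replicates, limit read from the data, passing the limit was not always enough; inconclusive = exactly half the replicates above a set limit; inactive = most replicates below a set limit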;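 also: all wells also contain fluconazole at 8 µg/ml as a sub-toxic cotreatment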
Beta cell apopt: beta cell apoptosis inhibition. INS-1E cytokine-induced death, ATP luminescence, 48 h; percent of positive-control rescue, neutral wells zero. 300,000 tested, 0.8% active. protection from apoptosis, % (test concentration not listed);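 active = Every replicate reaches about 75%, or at least half do and their mean reaches it too, limit read from the data; inconclusive = At least half of replicates reach the limit but their mean does not; inactive = Under half of replicates reach the limit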;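 also: higher means more ATP so stronger rescue from cytokine killing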
PP1 inh: PP1-alpha (human) inhibition in PP5 counter-screen; P62136; purified PP1alpha, OMFP fluorescence; inhibition, % at 6.7 µM; 320,000 tested, 0.9% active; AID 2235;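 active = inhibition above the mean inhibition of all tested compounds plus 3 SD, computed separately for each screening campaign, cut at about 15% in these data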
Mdm2-MdmX inh: inhibitors of human Mdm2/MdmX interaction; 330,000 tested, 3% active; O15151+Q00987; SaOS-2 split-luciferase Mdm2/MdmX complementation, luminescence; AID 485346; inhibition, % at 8 µM;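 active = inhibition of at least 50% at 8 µM in the primary screen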
Target sequence (O15151 whole entry, looked up): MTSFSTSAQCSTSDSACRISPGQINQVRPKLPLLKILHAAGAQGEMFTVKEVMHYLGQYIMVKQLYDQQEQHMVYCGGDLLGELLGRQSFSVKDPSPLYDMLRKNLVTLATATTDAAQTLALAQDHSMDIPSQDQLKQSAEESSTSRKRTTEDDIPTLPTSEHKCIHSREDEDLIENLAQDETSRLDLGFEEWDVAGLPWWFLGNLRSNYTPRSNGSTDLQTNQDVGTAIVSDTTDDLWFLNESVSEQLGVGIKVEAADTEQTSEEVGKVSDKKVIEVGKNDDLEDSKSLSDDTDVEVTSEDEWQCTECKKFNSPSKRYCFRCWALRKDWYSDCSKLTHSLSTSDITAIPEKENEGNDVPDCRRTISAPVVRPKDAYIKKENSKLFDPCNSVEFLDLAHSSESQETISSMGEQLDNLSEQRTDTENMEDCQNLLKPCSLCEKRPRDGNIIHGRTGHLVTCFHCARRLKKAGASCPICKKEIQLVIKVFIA
Target sequence (Q00987 whole entry, looked up): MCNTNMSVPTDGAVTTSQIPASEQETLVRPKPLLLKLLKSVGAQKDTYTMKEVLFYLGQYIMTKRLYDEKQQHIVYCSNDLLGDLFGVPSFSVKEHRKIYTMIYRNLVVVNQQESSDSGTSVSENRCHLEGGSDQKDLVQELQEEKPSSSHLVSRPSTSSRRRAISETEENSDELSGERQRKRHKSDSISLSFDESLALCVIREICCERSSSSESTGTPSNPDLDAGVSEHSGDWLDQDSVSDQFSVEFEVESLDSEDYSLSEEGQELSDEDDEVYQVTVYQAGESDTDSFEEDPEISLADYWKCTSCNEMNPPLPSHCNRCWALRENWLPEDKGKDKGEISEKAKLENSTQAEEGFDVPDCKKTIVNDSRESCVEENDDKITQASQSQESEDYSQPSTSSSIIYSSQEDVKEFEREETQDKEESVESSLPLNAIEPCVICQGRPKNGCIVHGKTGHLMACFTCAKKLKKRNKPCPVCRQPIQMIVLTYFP
PP5 inh: blocks human protein phosphatase 5 activity | P53041 | purified PP5c, OMFP substrate fluorescence | inhibition, % at 6.7 µM | 320,000 tested, 0.18% active | AID 1987;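 active = inhibition above the campaign's mean inhibition across all tested compounds plus 3 SD, cut at about 9.5% in these data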
Hits are given with their value; – = inactive; ? = inconclusive; · = no result given. The list is not random: actives were taken first. Their share in the collection is about 4.9%.

SMILES	CSC inhib	Calb FLC	Beta cell apopt	PP1 inh	Mdm2-MdmX inh	PP5 inh
COc1cc2nc(SCc3ccc(Cl)cc3Cl)n(Cc3cccs3)c(=N)c2cc1OC	–	81	–	–	–	–
Cc1cn(CC(=O)c2ccccc2)c2ccccc12	–	–	–	–	–	–
CC1(C)S[C@@H]2[C@H](NC(=O)COc3ccccc3)C(=O)N2C1C(=O)OCc1cc2ccccc2n1S(=O)(=O)c1ccccc1 (some centres not stated)	–	–	–	25	·	–
CC(=O)OCCCNc1cc(Sc2ccc(Cl)cc2)c2nonc2c1[N+](=O)[O-]	81	–	–	–	·	–
COc1cccc(/C=N/NC(=S)Nc2cccnc2)c1	–	–	–	–	–	–
CCN(CC)CCCN(C(=O)c1ccccc1C)c1nc(-c2ccc(OC)cc2)cs1	–	–	–	–	–	–
CCOc1cc(N2CCOCC2)c(OCC)cc1NC(=O)CN1C(=O)NC(Cc2ccccc2)C1=O (configuration not stated)	–	–	–	–	–	–
CN1CCN(CCC(=O)Nc2ccc(OCc3ccccc3)cc2)CC1	–	–	–	–	–	–
Cc1cc(-c2csc(N)n2)c(C)n1CCC(C)C	–	–	–	16	–	–
Cc1cc(O)c(/C=N/Nc2ccc(Cl)cc2)c(=O)o1	–	87	–	–	–	–
COc1ccc(NC(=O)COC(=O)Cc2coc3cc(OC)ccc23)c(OC)c1	–	·	–	·	–	·
COC(=O)c1ccc(C(=O)OC)c(NC(=O)CSc2cccc[n+]2[O-])c1	·	113	–	–	–	–
CCc1ccc(N2CC(C(=O)OCC(=O)NNC(=O)c3ccccc3)CC2=O)cc1 (configuration not stated)	–	–	–	–	–	–
CSc1ccc(S(=O)(=O)Nc2ccc(OCC(=O)N3CCOCC3)cc2)cc1	–	–	–	–	–	–
O=C(c1cc(S(=O)(=O)N2CCOCC2)ccc1F)N(CCc1ccccc1)Cc1ccccc1	·	–	–	–	–	–
CCS(=O)(=O)C1=NN2C(=N)/C(=C\c3ccc(OCCOc4cccc(OC)c4)c(OC)c3)C(=O)N=C2S1	–	–	–	16	·	–
CCN(CC)C(=O)Cn1cc(C(=O)C(=O)NCc2ccccn2)c2ccccc21	–	–	–	–	–	–
COC/C=C/C1=CC2=CC(=O)C(C)(OC(=O)c3cnc4ccccc4n3)C(=O)C2=CN1c1ccc(OC)cc1 (configuration not stated)	–	–	–	18	–	–
COc1ccc(-c2noc3c2-c2nc(-c4ccccc4C)sc2CC3)cc1	76	–	–	–	–	–
CN(C)CCOC(=O)c1sc2ccccc2c1Cl	–	110	–	–	–	–
O=C(Nc1nc2ccc(SC(F)F)cc2s1)c1ccc(NS(=O)(=O)c2ccc(F)c(F)c2)cc1	79	?	–	–	–	–
Cc1cc(C)cc(-n2c(C)cc(/C=C3\C(=N)N4N=C(CC(C)C)SC4=NC3=O)c2C)c1	103	–	–	–	–	–
COc1ccc(-c2oc3ccc(N4CCOCC4)cc3c2C#CCO)cc1	97	–	·	–	–	–
O=C(O)c1ccc(NC(=O)c2cccc(S(=O)(=O)Nc3ccc(C(=O)O)cc3)c2)cc1	–	–	–	–	–	–
CC(=O)Nc1ccc(C2=CC(=O)C[C@H](c3ccc4c(c3)OCO4)C2)cc1	–	·	91	–	–	–
SMILES	CSC inhib	Calb FLC	Beta cell apopt	PP1 inh	Mdm2-MdmX inh	PP5 inh
COc1ccc(-c2nc3c(c(=O)[nH]c(=O)n3Cc3ccccc3)n2Cc2ccccc2)cc1	–	–	–	16	–	–
Cc1cccc(C(=O)Nc2ccc(C(=O)Nc3ccc(O)cc3)cc2)c1	95	–	–	–	–	–
Cc1ccc(C(C[N+](=O)[O-])n2nc(C)cc2C)cc1 (configuration not stated)	101	–	–	–	–	–
COc1ccc2c(Cl)c(C(=O)N/N=C/c3c(C)[nH]c4ccccc34)sc2c1	–	–	–	–	–	–
O=c1cc(-c2ccccc2Cl)oc2c(NS(=O)(=O)c3ccccc3C(F)(F)F)ccc(O)c12	–	–	–	–	–	–
CCc1ccc(NC(=O)C(=O)NNC(=O)c2cccc(OC)c2)cc1	–	–	–	–	–	–
Nc1ccc(Nc2ccc([N+](=O)[O-])cc2[N+](=O)[O-])cc1	–	–	102	–	–	–
Cc1cc(C)n(C(=O)CCCCCCCCC(=O)n2nc(C)cc2C)n1	·	–	–	–	–	–
CCc1ccc(NC(=S)N2CCC(NC(=O)c3ccccc3)CC2)cc1	·	–	–	–	–	–
Cc1ccc(C2=NNC3(CCOC(C)(C)C3)S2)cc1 (configuration not stated)	–	95	–	–	–	–
CCCCNC1=CC(=O)C(=O)c2ccccc21	–	?	99	–	–	–
Cc1cc(C(=O)NNc2ccc(Cl)cc2)no1	117	103	–	–	–	–
CC(=O)c1ccccc1OCCOCCOc1ccccc1C(C)=O	–	–	108	–	–	–
Cc1ccc(S(=O)(=O)NNC(=O)c2ccc(NC(=O)C3CC3)cc2)cc1	–	111	–	·	–	·
C[C@H](CO)N1C[C@H](C)[C@@H](CN(C)S(=O)(=O)c2ccc(F)cc2)Oc2c(NS(=O)(=O)c3ccccc3)cccc2C1=O	·	·	·	·	–	·
CCN1CCN(C(=O)c2ccc(CSc3ccc(C)cc3)cc2)CC1	155	98	–	–	–	–
O=C(N/N=C/c1cn(-c2ccccc2)nc1-c1ccc(F)cc1)c1ccc(Br)o1	–	–	110	–	–	–
COc1cc(Cl)c(C)cc1NC(=O)c1ccc(S(C)(=O)=O)cc1	–	–	–	–	–	–
Cc1c(NC(=O)c2c(N)sc3c2CCCC3)c(=O)n(-c2ccccc2)n1C	–	–	–	–	–	–
CCOc1ccc(C2C(C(=O)c3ccc(C)o3)=C(O)C(=O)N2Cc2cccnc2)cc1 (configuration not stated)	–	·	–	15	–	–
O=C(/C=C/c1cccc(F)c1)OCC(=O)N1CCc2ccccc21	–	·	–	·	–	·
CC(C)(C)c1ccc(S(=O)(=O)/N=C2\C=C(NS(=O)(=O)c3ccccc3)C(=O)c3ccccc32)cc1	–	–	–	–	–	–
Cc1cccc(C(=O)Nc2ccc(NC(=O)c3ccccc3)cc2)c1	–	–	–	–	–	–
